The record followed here is PubChem BioAssay (NCI).

About 83,000 compounds went through this panel and 20% of them were active in at least one assay; those are over-represented in the sample as a whole.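 Method: cells in 96-well plates; compound added at one concentration; 48 h incubation; percent growth measured; values under 10 scored active.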 The source made the active and inactive calls.

For the assay, the system named is NCI-H23 lung. In words: NCI-60 one-dose screen, 48 h (100 = growth as untreated, 0 = no growth, -100 = all killed). The note with it: 10 µM.
In the case of `N=c1nc(N)ncn1-c1ccccc1`, the growth was 93.1% (inactive).
In the case of `COc1ccc(-c2nnc(-c3c(-c4ccccc4)nc4ncccn34)o2)cc1OC`, the growth was 97.2% (inactive).
The result for `Nc1ncn([C@@H]2O[C@H](CO)[C@@H](O)[C@H]2O)c(=O)n1` reads 37.2% (inactive); that for `CCOC(=O)CCC(NC(=O)c1ccc(N)cc1)C(=O)OCC` (centres undefined), 99.1% (inactive); that for `CC(=O)N(C)c1ccc(Nc2ccc(Nc3ccc(N(C)C(C)=O)cc3)c3c2C(=O)c2ccccc2C3=O)cc1`, 87.3% (inactive).
The result for `COc1ccc(-c2nc3sccn3c2-c2nc3c([nH]2)C(=O)c2ccccc2C3=O)cc1` reads 95.7% (inactive); that for `COc1ccc2c(c1)C(=O)c1c-2c(OCCN(C)C)nc2cc(OC)c(OC)cc12`, 53.1% (inactive); that for `COc1cc(/C=C\c2cc(OC)c(OC)c(OC)c2)cc(NS(=O)(=O)c2ccc(Cl)cc2)c1OC`, 41% (inactive).
The result for `C=C(C(=O)c1ccccc1)C(NC(C)(C)C)c1ccccc1` (centres undefined) reads 31.9% (inactive); that for `O=C1/C(=C/c2ccc(Cl)cc2)SC(=Nc2ccc(Cl)cc2)N1Cc1nc2ccccc2[nH]1`, 78.7% (inactive); that for `CC12O[C@H](C[C@@H](OC(=O)c3ccccc3)[C@H]1O)n1c3ccccc3c3c4c(c5c6ccccc6n2c5c31)C(=O)NC4=O`, 56.9% (inactive).
`COc1ccc(Oc2nc(NC3CCCC3)nc(Sc3ccc(OC)cc3)n2)cc1`: the growth is 79.6% (inactive).
With `COc1cc(-c2cc(/C=C/C(=O)c3ccc4c(c3)OCO4)[nH]n2)cc(OC)c1OC` the figure was 102% (inactive); with `CCN(CC)CCOc1nc2cc(OC)c(OC)cc2c2c1-c1ccc(OC)cc1C2=O`, 77.3% (inactive).
